# Measurements taken from PubChem BioAssay (EPA / NIEHS).
# Where “and” joins values, the source holds several entries; their conditions need not be identical. Equal values may be shown once. Results filed as inconclusive are left out. Some structures have more than one record in an assay (separate samples or runs), and their calls can disagree. Calls of active or inactive are those of the source. Rule for the calls, unless noted: active = hit-call score of the fitted dose curve at least 0.9, where 1 is the maximum; inconclusive = response in the unintended direction; inactive = score below 0.9.
# Tests used:
# [1] = ATG_TAL_CIS: Attagene CIS-FACTORIAL HepG2 Assay for human TAL Basal Promoter (AID 2282966; active = hit-call score of the fitted dose curve at least 0.9, where 1 is the maximum; inactive = score below 0.9;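 note: background control endpoint measuring basal TAL promoter reporter mRNA not a specific factor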); details: HepG2 Attagene cis-factorial TAL promoter reporter; actives raise or lower the signal
# Method in brief: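 Fluorescence of labelled reporter cDNA fragments, resolved by capillary electrophoresis, gave the readout. Human HepG2 liver cells carried transiently transfected cis-element reporter units and were treated for 24 hours; activity was fitted bidirectionally against DMSO.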
# [2] = ATG_TGFb_CIS: Attagene CIS-FACTORIAL HepG2 Assay for human Transforming Growth Factor (TGF) (AID 2282967; active = hit-call score of the fitted dose curve at least 0.9, where 1 is the maximum; inactive = score below 0.9); details: HepG2 Attagene CIS TGFb reporter, mRNA transcription; actives raise or lower the signal
# Method in brief: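 Transient MRTU transfection of HepG2 (FuGene 6). Dose 24 h. TriZol RNA, oligo(dT) RT, PCR, 6-FAM primer extension, HpaI cut, CE. Bidirectional fit, DMSO = baseline.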
# [3] = ATG_VDRE_CIS: Attagene CIS-FACTORIAL HepG2 Assay for human Vitamin D Receptor Element (VDRE) (AID 2282968; active = hit-call score of the fitted dose curve at least 0.9, where 1 is the maximum; inactive = score below 0.9); details: HepG2 VDRE cis-reporter transcription, actives raise or lower the signal
# Method in brief: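 HepG2 cells transiently transfected with cis-element reporter units, dosed 24 h; reporter mRNA measured by RT-PCR, 6-FAM labeling, HpaI digestion and capillary electrophoresis. Activity fitted bidirectionally against DMSO baseline.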
# [4] = biological target: Nuclear receptor subfamily 1 group I member 3 (Homo sapiens) (UniProt Q14994); assay: ATG_CAR_TRANS: Attagene TRANS-FACTORIAL HepG2 Assay for human Constitutive Androstane Receptor (CAR) (AID 2282969); details: HepG2 Attagene TRANS-FACTORIAL CAR reporter;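 note: activators raise reporter mRNA above DMSO so AC50 marks induction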
# Method in brief: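 HepG2 cells transiently transfected with multiplexed GAL4-UAS reporter units expressing chimeric NR-Gal4 proteins; compound exposure 24 h. Reporter mRNA measured by RT-PCR, 6-FAM labelling, HpaI digestion and capillary electrophoresis; gain-of-signal fitted against DMSO baseline.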
# [5] = biological target: Estrogen receptor (Homo sapiens) (UniProt P03372); assay: ATG_ERa_TRANS: Attagene TRANS-FACTORIAL HepG2 Assay for human Estrogen Receptor alpha (ERa) (AID 2282970); details: HepG2 Attagene TRANS ERa GAL4 reporter, mRNA
# Estrogen receptor (Homo sapiens), sequence (P03372 whole entry, looked up, the tested form may be a part): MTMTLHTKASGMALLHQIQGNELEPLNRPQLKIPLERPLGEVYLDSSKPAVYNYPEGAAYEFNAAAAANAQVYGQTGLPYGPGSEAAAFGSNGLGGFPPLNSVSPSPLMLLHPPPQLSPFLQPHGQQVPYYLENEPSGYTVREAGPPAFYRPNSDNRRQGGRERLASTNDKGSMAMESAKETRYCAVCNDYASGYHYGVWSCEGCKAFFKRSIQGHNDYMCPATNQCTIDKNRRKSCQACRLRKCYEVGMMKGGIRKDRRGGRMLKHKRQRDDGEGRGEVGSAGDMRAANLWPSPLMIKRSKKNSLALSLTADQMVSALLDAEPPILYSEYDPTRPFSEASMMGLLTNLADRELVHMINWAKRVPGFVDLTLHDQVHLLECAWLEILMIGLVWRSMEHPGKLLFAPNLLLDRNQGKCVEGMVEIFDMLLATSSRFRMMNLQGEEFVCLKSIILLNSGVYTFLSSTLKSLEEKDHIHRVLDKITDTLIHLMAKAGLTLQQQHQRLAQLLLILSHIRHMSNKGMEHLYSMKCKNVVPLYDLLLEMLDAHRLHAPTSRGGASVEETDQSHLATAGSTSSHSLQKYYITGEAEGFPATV
# Method in brief: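 Human liver HepG2, transient transfection of multiple GAL4-UAS reporter units; TRANS format (exogenous NR-Gal4 chimera). 24 h dosing. Readout: reporter mRNA, RT-PCR, 6-FAM primer extension, HpaI digest, capillary electrophoresis. Positive direction vs DMSO.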
# [6] = biological target: X-box-binding protein 1 (Homo sapiens) (UniProt P17861); assay: ATG_Xbp1_CIS: Attagene CIS-FACTORIAL HepG2 Assay for human X-box Binding Protein 1 (XBP1) (AID 2282972; active = hit-call score of the fitted dose curve at least 0.9, where 1 is the maximum; inactive = score below 0.9); details: HepG2 XBP1 cis-element reporter, Attagene multiplex; actives raise or lower the signal
# X-box-binding protein 1 (Homo sapiens), sequence (P17861 whole entry, looked up, the tested form may be a part): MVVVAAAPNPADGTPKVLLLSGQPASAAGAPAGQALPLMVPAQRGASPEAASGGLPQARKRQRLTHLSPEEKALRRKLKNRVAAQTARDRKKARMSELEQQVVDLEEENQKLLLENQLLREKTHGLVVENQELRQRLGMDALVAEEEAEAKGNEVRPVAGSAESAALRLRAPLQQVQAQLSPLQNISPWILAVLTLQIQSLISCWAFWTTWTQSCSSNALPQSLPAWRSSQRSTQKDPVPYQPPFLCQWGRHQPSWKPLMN
# Method in brief: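 Fluorescence-labelled cDNA fragments from reporter transcripts, separated by capillary electrophoresis, give the signal. Source: HepG2 cells transfected with promoter-driven reporter units, harvested 24 h post-dose. DMSO served as reference for bidirectional curve fitting.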
# [7] = ATG_M_19_TRANS: Attagene TRANS-FACTORIAL HepG2 Assay for M19 Transcription Factor (Internal Marker) (AID 2282974); details: HepG2 Attagene TRANS-FACTORIAL M19 internal marker reporter
# Method in brief: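 Using RT-PCR and capillary electrophoresis, reporter mRNA from transiently transfected human HepG2 cells was quantified following 24 h exposure; activity was fitted in the positive direction against DMSO.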
# [8] = ATG_GAL4_TRANS: Attagene TRANS-FACTORIAL HepG2 Assay for GAL4 (Internal Marker) (AID 2282976); details: HepG2 Attagene TRANS GAL4 internal marker reporter
# Method in brief: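 First, HepG2 cells were transfected with reporter units under GAL4-UAS control. Next, they were treated with chemical for 24 h. Finally, RNA was reverse-transcribed, PCR-amplified, FAM-labelled and resolved by capillary electrophoresis, with induction scored against DMSO.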
# [9] = biological target: Glucocorticoid receptor (Homo sapiens) (UniProt P04150); assay: ATG_GR_TRANS: Attagene TRANS-FACTORIAL HepG2 Assay for human Glucocorticoid Receptor (GR) (AID 2282978); details: HepG2 Attagene TRANS GR reporter, mRNA transcription;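 note: activators score as hits since higher reporter transcript over DMSO is fitted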
# Glucocorticoid receptor (Homo sapiens), sequence (P04150 whole entry, looked up, the tested form may be a part): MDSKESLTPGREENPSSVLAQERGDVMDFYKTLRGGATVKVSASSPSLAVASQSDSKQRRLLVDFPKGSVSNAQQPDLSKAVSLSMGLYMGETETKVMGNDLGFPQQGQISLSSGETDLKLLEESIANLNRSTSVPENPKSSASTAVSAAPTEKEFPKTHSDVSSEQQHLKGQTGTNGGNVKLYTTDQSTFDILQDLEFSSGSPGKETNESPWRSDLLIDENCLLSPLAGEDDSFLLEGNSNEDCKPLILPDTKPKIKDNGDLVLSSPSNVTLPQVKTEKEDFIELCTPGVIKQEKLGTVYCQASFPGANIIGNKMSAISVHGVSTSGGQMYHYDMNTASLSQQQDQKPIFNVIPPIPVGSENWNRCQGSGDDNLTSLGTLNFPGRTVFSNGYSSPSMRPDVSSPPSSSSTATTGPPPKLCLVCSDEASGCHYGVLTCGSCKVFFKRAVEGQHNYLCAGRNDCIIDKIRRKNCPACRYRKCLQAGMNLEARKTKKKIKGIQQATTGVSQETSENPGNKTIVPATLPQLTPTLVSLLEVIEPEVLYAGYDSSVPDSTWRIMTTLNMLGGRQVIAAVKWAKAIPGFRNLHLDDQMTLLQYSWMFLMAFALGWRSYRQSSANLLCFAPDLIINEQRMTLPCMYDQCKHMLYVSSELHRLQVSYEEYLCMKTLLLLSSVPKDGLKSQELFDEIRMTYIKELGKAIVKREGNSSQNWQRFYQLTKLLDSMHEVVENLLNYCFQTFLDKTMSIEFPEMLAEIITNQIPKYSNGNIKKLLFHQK
# Method in brief: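 Exogenous NR-GAL4 fusion activity was assessed through induced GAL4-UAS reporter transcripts in transfected human HepG2 cells, quantified after 24 h by RT-PCR and fluorescent capillary electrophoresis with DMSO as baseline.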
# [10] = biological target: Oxysterols receptor LXR-beta (Homo sapiens) (UniProt P55055); assay: ATG_LXRb_TRANS: Attagene TRANS-FACTORIAL HepG2 Assay for human Liver X Receptor beta (LXRb) (AID 2282981); details: HepG2 Attagene TRANS GAL4-LXRb reporter, mRNA
# Oxysterols receptor LXR-beta (Homo sapiens), sequence (P55055 whole entry, looked up, the tested form may be a part): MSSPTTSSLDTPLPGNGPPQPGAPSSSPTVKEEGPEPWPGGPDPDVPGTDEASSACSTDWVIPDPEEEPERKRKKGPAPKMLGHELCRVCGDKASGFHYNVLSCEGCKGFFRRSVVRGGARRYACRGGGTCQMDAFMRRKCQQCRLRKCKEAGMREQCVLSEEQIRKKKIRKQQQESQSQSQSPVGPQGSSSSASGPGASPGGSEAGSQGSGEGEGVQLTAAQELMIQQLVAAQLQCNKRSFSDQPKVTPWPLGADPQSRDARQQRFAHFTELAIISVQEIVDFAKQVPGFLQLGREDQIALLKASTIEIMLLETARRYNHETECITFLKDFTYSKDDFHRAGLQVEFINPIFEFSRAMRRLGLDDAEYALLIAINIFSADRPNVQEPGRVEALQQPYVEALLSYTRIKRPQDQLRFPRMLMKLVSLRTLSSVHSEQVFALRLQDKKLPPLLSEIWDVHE
# Method in brief: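 HepG2 cells transiently transfected with multiple reporter transcription units carrying chimeric NR-Gal4 proteins acting on GAL4-UAS reporters; compound exposure 24 h. Reporter mRNA quantified by RT-PCR, 6-FAM labelling, HpaI digestion and capillary electrophoresis; gain of signal versus DMSO.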
# [11] = biological target: Hepatocyte nuclear factor 4-alpha (Homo sapiens) (UniProt P41235); assay: ATG_HNF4a_TRANS: Attagene TRANS-FACTORIAL HepG2 Assay for human Hepatocyte Nuclear Factor 4 alpha (HNF4a) (AID 2282982); details: HepG2 HNF4a transactivation reporter, mRNA readout
# Hepatocyte nuclear factor 4-alpha (Homo sapiens), sequence (P41235 whole entry, looked up, the tested form may be a part): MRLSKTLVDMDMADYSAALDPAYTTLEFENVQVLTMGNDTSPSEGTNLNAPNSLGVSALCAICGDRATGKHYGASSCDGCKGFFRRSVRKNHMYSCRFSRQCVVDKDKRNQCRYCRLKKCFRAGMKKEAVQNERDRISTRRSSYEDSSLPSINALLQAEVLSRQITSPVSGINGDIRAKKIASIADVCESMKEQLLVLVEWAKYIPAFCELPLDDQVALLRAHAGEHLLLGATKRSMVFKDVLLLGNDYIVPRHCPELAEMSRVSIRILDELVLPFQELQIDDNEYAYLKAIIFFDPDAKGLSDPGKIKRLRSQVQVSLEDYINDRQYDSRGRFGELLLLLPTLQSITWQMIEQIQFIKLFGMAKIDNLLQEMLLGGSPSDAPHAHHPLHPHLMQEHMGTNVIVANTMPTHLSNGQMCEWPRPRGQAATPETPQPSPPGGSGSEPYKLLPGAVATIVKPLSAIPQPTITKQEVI
# Method in brief: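 HepG2 cells transiently transfected with multiplexed GAL4-UAS reporter units responsive to chimeric NR-GAL4 proteins; compound exposure 24 h. Reporter mRNA quantified by RT-PCR, 6-FAM labelling, HpaI digestion and capillary electrophoresis; gain of signal versus DMSO baseline.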
# [12] = ATG_M_06_TRANS: Attagene TRANS-FACTORIAL HepG2 Assay for M06 Transcription Factor (Internal Marker) (AID 2282983); details: HepG2 Attagene TRANS M06 internal marker reporter;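 note: reporter transcript level by RT-PCR then capillary electrophoresis fluorescence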
# Method in brief: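 Transfect HepG2 with MRTUs → dose compounds 24 h → isolate RNA, oligo(dT) RT → PCR with reporter primers → 6-FAM primer extension → HpaI digest → CE fragment analysis. Positive direction vs DMSO.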
# [13] = ATG_M_32_TRANS: Attagene TRANS-FACTORIAL HepG2 Assay for M32 Transcription Factor (Internal Marker) (AID 2282984); details: HepG2 Attagene TRANS M32 internal marker reporter;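 note: transcript level of a background control reporter unit measured by RT-PCR and capillary electrophoresis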
# Method in brief: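 HepG2 cells transiently transfected with multiple GAL4-UAS reporter transcription units, dosed for 24 hours; reporter mRNA quantified by RT-PCR, 6-FAM primer extension, HpaI digestion and capillary electrophoresis. Gain-of-signal fitted versus DMSO baseline; internal background-control marker.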
# [14] = biological target: Nuclear receptor subfamily 4 group A member 2 (Homo sapiens) (UniProt P43354); assay: ATG_NURR1_TRANS: Attagene TRANS-FACTORIAL HepG2 Assay for human Nuclear Receptor Related Protein 1 (NURR1) (AID 2282985); details: HepG2 Attagene TRANS reporter, mRNA readout
# Nuclear receptor subfamily 4 group A member 2 (Homo sapiens), sequence (P43354 whole entry, looked up, the tested form may be a part): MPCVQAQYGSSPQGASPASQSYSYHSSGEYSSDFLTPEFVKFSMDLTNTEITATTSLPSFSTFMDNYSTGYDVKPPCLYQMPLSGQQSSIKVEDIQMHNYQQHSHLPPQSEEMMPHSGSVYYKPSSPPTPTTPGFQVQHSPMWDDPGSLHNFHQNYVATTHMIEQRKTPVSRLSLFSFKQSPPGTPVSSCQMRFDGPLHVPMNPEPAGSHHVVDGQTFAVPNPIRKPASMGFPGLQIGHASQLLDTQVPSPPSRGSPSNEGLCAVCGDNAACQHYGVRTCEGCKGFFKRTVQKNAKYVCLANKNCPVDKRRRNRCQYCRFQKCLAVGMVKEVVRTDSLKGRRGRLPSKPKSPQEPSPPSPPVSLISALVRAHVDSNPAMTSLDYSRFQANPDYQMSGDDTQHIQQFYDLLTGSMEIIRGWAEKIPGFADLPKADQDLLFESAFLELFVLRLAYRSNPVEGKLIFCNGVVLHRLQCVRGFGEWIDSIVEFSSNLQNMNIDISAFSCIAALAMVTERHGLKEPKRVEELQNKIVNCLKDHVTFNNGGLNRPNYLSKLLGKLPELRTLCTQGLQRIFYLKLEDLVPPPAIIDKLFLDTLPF
# Method in brief: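 HepG2 cells transiently transfected with GAL4-UAS reporter units and chimeric NR-Gal4 constructs; chemical exposure 24 h. Reporter mRNA quantified by RT-PCR, fluorescent labelling and capillary electrophoresis; gain of signal fitted relative to DMSO baseline.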
# [15] = biological target: Transcriptional activator Myb (Homo sapiens) (UniProt P10242); assay: ATG_Myb_CIS: Attagene CIS-FACTORIAL HepG2 Assay for human Myeloblastosis (Myb) Proto-Oncogene Transcription Factor (AID 2282986; active = hit-call score of the fitted dose curve at least 0.9, where 1 is the maximum; inactive = score below 0.9); details: HepG2 Attagene CIS-FACTORIAL Myb reporter transcription; actives raise or lower the signal
# Transcriptional activator Myb (Homo sapiens), sequence (P10242 whole entry, looked up): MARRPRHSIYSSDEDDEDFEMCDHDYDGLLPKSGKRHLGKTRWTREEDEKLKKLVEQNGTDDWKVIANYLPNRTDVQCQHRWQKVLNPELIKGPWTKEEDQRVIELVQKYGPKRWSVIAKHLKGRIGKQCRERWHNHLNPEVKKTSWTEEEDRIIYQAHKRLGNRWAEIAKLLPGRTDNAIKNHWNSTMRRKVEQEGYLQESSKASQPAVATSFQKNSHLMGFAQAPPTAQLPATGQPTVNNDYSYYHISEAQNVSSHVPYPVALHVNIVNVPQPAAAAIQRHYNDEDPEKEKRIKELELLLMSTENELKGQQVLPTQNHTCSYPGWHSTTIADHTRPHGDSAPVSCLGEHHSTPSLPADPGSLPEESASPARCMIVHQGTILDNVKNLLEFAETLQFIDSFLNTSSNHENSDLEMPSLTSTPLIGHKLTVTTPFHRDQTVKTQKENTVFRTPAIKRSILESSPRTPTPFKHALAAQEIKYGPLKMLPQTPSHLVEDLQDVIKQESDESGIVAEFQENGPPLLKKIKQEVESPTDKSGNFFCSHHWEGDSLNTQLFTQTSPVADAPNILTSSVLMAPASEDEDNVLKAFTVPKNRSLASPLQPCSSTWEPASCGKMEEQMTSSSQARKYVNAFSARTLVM
# Method in brief: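 In this HepG2 transient-transfection format, cis-regulated reporter mRNA is quantified 24 h post-dosing by RT-PCR with capillary electrophoresis, fitted bidirectionally to DMSO baseline.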
# [16] = biological target: Steroid hormone receptor ERR1 (Homo sapiens) (UniProt P11474); assay: ATG_ERRa_TRANS: Attagene TRANS-FACTORIAL HepG2 Assay for human Estrogen-Related Receptor alpha (ERRa) (AID 2282971); details: HepG2 Attagene TRANS reporter, ERRa transactivation
# Steroid hormone receptor ERR1 (Homo sapiens), sequence (P11474 whole entry, looked up, the tested form may be a part): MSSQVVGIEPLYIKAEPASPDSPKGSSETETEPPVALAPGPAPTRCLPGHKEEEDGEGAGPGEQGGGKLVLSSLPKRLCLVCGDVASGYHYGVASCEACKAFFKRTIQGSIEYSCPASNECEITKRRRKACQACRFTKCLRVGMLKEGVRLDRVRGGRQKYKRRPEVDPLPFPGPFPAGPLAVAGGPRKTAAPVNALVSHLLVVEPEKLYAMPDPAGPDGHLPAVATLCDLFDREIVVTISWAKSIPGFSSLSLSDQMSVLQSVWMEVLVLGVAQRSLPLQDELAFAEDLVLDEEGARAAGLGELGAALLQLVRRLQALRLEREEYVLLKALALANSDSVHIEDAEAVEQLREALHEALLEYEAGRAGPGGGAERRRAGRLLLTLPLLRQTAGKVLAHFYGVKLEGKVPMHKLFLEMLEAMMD
# Method in brief: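 Reporter transcript induction was quantified by RT-PCR and capillary electrophoresis of FAM-labelled, HpaI-cut products after 24 h treatment of HepG2 cells carrying transiently transfected GAL4-UAS reporter units and an exogenous ERRa-Gal4 fusion; activity scored as increase over DMSO.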
# [17] = biological target: Estrogen-related receptor gamma (Homo sapiens) (UniProt P62508); assay: ATG_ERRg_TRANS: Attagene TRANS-FACTORIAL HepG2 Assay for human Estrogen-Related Receptor gamma (ERRg) (AID 2282977); details: HepG2 Attagene TRANS reporter, ERRg transactivation;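 note: hits increase reporter signal over DMSO so potencies reflect activators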
# Method in brief: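 Transient HepG2 transfectants, 24 h compound exposure, GAL4-UAS reporter mRNA by RT-PCR/6-FAM labelling/capillary electrophoresis; positive direction vs DMSO.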
# [18] = biological target: Bile acid receptor (Homo sapiens) (UniProt Q96RI1); assay: ATG_FXR_TRANS: Attagene TRANS-FACTORIAL HepG2 Assay for Farnesoid X Receptor (FXR) (AID 2282979); details: HepG2 Attagene TRANS FXR-GAL4 reporter transcription;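 note: hits raise reporter mRNA above DMSO so AC50 marks FXR activation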
# Bile acid receptor (Homo sapiens), sequence (Q96RI1 whole entry, looked up, the tested form may be a part): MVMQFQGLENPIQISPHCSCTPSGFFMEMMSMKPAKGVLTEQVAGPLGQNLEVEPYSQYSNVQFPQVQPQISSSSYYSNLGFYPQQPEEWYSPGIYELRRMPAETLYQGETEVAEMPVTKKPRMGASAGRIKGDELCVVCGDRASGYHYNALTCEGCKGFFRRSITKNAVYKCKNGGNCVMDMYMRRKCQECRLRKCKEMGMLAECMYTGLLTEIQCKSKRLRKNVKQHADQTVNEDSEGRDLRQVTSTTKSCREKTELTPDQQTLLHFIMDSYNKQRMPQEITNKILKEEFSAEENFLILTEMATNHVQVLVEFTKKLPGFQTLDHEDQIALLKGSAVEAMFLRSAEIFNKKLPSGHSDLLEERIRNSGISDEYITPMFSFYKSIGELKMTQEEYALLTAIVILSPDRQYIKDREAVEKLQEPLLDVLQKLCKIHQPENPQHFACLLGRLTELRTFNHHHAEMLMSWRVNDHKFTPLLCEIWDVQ
# Method in brief: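 Transient transfection of HepG2 with multiplexed GAL4-UAS reporter units; exogenous FXR-GAL4 chimera. Dose 24 h → TriZol RNA → oligo(dT) RT → PCR, 6-FAM primer extension, HpaI cut → CE. Gain vs DMSO.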
smiles,measurement,setting,value
Clc1ccc(Cl)cc1,outcome,[1],inactive
same,outcome,[2],inactive
same,outcome,[3],inactive
same,outcome,[4],inactive
same,outcome,[5],inactive
same,outcome,[6],inactive
same,outcome,[7],inactive
same,outcome,[8],inactive
same,outcome,[9],inactive
same,outcome,[10],inactive
same,outcome,[11],inactive
same,outcome,[12],inactive
same,outcome,[13],inactive
same,outcome,[14],inactive
same,outcome,[15],inactive
OCC(O)CO,outcome,[1],inactive
same,outcome,[2],inactive
same,outcome,[3],inactive
same,AC50,[5],85.1 µM (active)
same,outcome,[16],inactive
same,outcome,[6],inactive
same,outcome,[7],inactive
same,outcome,[17],inactive
same,outcome,[9],inactive
same,outcome,[18],inactive
same,outcome,[10],inactive
same,outcome,[13],inactive
same,outcome,[14],inactive
same,outcome,[15],inactive
CC(c1ccc(O)cc1)(c1ccc(O)cc1)c1ccc(O)cc1,outcome,[1],inactive
same,outcome,[2],inactive
same,AC50,[3],6.08 µM (active)
same,AC50,[5],0.129 µM (active)
same,outcome,[16],inactive
same,outcome,[7],inactive
same,outcome,[8],inactive
same,outcome,[9],inactive
same,AC50,[18],2.98 µM (active)
same,outcome,[12],inactive
same,outcome,[13],inactive
same,outcome,[15],inactive
Cc1ccccc1CO[C@@H]1C[C@@]2(C(C)C)CC[C@]1(C)O2,outcome,[1],inactive
same,outcome,[2],inactive
same,AC50,[3],21.4 µM (active)
same,outcome,[4],inactive
same,outcome,[6],inactive
same,outcome,[10],inactive
same,outcome,[12],inactive
same,outcome,[13],inactive
same,outcome,[14],inactive
same,outcome,[15],inactive
Nc1ccc(-c2ccc(N)cc2)cc1,outcome,[1],inactive
same,outcome,[2],inactive
same,outcome,[3],inactive
same,outcome,[4],inactive
same,AC50,[5],38 µM (active)
same,outcome,[6],inactive
same,outcome,[8],inactive
same,outcome,[9],inactive
same,outcome,[11],inactive
same,outcome,[12],inactive
same,outcome,[13],inactive
same,outcome,[15],inactive
CCCCCCCCCc1ccc(O)cc1,outcome,[1],inactive
same,outcome,[2],inactive
same,AC50,[3],151 µM (active)
same,outcome,[3],inactive
same,outcome,[4],inactive
same,AC50,[5],5.66 µM (active) [middle of 4 runs]
same,outcome,[7],inactive
same,outcome,[10],inactive
same,outcome,[11],inactive
same,outcome,[12],inactive
same,outcome,[13],inactive
same,outcome,[14],inactive
same,AC50,[15],157 µM (active)
same,outcome,[15],inactive
O=C(O)C(F)(F)C(F)(F)C(F)(F)C(F)(F)C(F)(F)C(F)(F)C(F)(F)C(F)(F)C(F)(F)F,AC50,[1],61.9 µM (active)
same,outcome,[1],inactive
same,AC50,[2],48.9 µM (active) and 14.6 µM (active)
same,outcome,[2],inactive
same,outcome,[4],inactive
same,AC50,[5],25.4 µM (active) and 22.6 µM (active) and 17.2 µM (active)
same,outcome,[16],inactive
same,AC50,[6],50.8 µM (active) and 50 µM (active)
same,outcome,[6],inactive
same,outcome,[7],inactive
same,outcome,[8],inactive
same,outcome,[17],inactive
same,outcome,[9],inactive
same,outcome,[10],inactive
same,outcome,[11],inactive
same,outcome,[12],inactive
same,outcome,[13],inactive
same,AC50,[14],12.9 µM (active)
same,outcome,[14],inactive
same,outcome,[15],inactive
